From PubChem BioAssay
The list is not random: actives were taken first. Their share in the collection is about 19%.
IL-1B inflam inh – inflammasome signaling inhibition, IL-1 beta readout | THP-1 LPS/ATP IL-1B secretion, AlphaLISA, 16 h; hits give low values | activity change, % at 57.5 µM | 360,000 tested, 4.7% active | AID 743279; in the data active = activity change below about -50%; inconclusive = mostly about -30% to -49%; also: % is scaled to controls: 0 for no effect and ±100 for the full control effect
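Secreted IL-1B measured by AlphaLISA bead assay after 16 h compound exposure of THP-1 cells; compounds (final up to 57.5 uM) added 1 h before LPS (250 ng/mL) and ATP (1.25 mM) stimulation; lower signal means less secretion.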
MCF10A rereplic – induces DNA re-replication in MCF 10a normal breast cells. MCF 10A DNA re-replication, Hoechst nuclear intensity, 48 h. 350,000 tested, 2.9% active. Potency, µM (top dose mostly 46.1 µM), inactives show at the highest dose activity, positive = re-replication, most hits filed as activators; also: potency is read from the fitted curve at half-maximal effect; % of control where 0% means no effect; nearly all actives have a fitted effect of over 50% in size
TDP1 cell CPT – DT40-hTDP1 cell growth loss with CPT; 420,000 tested, 12% active; Potency, µM (series often up to 46.2 µM), for the others: at the highest dose activity change, negative = growth inhibition, hits mostly inhibitors; chicken DT40 Tdp1-/-;hTDP1 cells + 20 nM CPT, ATP luminescence, 48 h; also: potency is read from the fitted curve at half-maximal effect; % is scaled to controls: 0 for no effect and ±100 for the full control effect; nearly all actives have a fitted effect of over 55% in size
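Chicken DT40 Tdp1-/- cells complemented with human TDP1, 400 cells/well, exposed to compounds plus 20 nM camptothecin for at least 48 h at 37 C; viability read as ATP content by CellTiter-Glo luminescence.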
SW480 rerep – induces DNA re-replication in SW480 colon adenocarcinoma cells; Potency, µM (doses to about 46.1 µM), without a hit: top-dose re-replication activation, most hits filed as activators; SW480 DNA re-replication, Hoechst DNA content imaging, 48 h; 340,000 tested, 1.8% active; also: potency is read from the fitted curve at half-maximal effect; % of control where 0% means no effect; nearly all actives have a fitted effect of over 55% in size
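Quantitative HTS format with DMSO vehicle controls; 48 hr drug incubation at 37 C, then 40 min Hoechst staining and scanning imager measurement at 405 nm excitation.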
BCR signal inh – blocks chronic active B-cell receptor signaling | ABC-DLBCL IkBa-CBG/CBR reporter, luminescence ratio, 4 h | Potency, µM (top dose mostly 46.1 µM), without a hit: top-dose activity change, negative = inhibition, usual class: inhibitors | 340,000 tested, 0.05% active | AID 493014; active = well fitted inhibition curve with a large enough effect in the signal ratio, with a control signal flat, not every such curve was filed as active; inconclusive = small, poorly fitted or top-dose-only effect, or effect the other way, or a change in a side signal; the % refers to the signal ratio;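 also: potency is read from the fitted curve at half-maximal effect; plate controls were basal doxycycline-induced cells for no effect and cells given 10 µM MG132 for full effect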
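Compounds up to 46 uM were incubated four hours with TMD8 cells whose green CBG68 luciferase is fused to IkappaBalpha; red CBR luminescence normalised the signal, and concentration-effect curves were fitted to fusion, red and ratio data.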
DT40 TDP1 no CPT – qHTS for Inhibitors of human tyrosyl-DNA phosphodiesterase 1 (TDP1): qHTS in cells in absence of CPT; AID 686978, 2013; 420,000 tested, 15% active; Potency, µM (top dose mostly 46.2 µM), without a hit: at the top dose activity change, negative = growth inhibition, usual class: inhibitors; DT40 Tdp1-/- hTDP1 cells, no CPT, ATP luminescence, 48 h; also: potency is read from the fitted curve at half-maximal effect; % is scaled to controls: 0 for no effect and ±100 for the full control effect; nearly all actives have a fitted effect of over 55% in size
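A cellular qHTS used chicken DT40 cells lacking endogenous Tdp1 but carrying stably transfected human TDP1. Compounds were applied without camptothecin, and cell growth kinetics were judged by ATP-dependent luminescence after ≥48 hr.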
An asterisk follows results filed as active; u = inconclusive; x = no result given; [ ] = another dose, or the depositor's remark. Unless noted, calls follow the shape of the dose curve; as a rule, active = well fitted curve in the direction sought with a large enough effect; inconclusive = small, poorly fitted or top-dose-only effect, or another doubt; inactive = no such curve, though single readings can be large; an effect the other way counts as inactive or inconclusive.

SMILES | IL-1B inflam inh | MCF10A rereplic | TDP1 cell CPT | SW480 rerep | BCR signal inh | DT40 TDP1 no CPT
O=c1ccc2cc3c(-c4ccccc4)coc3cc2o1 | -5 | 23µM* | 5% | 0% | 12% | -5%
CC(OC(=O)C1CCN(c2ccc(C(F)(F)F)cn2)CC1)C(=O)Nc1cccc([N+](=O)[O-])c1 (stereo unspecified) | 14 | u | u | 10% | u | -30%
N#C/C(=C\c1ccc(N2CCOCC2)c([N+](=O)[O-])c1)c1nc2ccccc2[nH]1 | -104* | 10% | 26µM* | -42% | 3% | 15µM*
O=C(O)c1cc(-c2ccco2)nc2ccccc12 | 25 | -20% | -4% | 2% | -3% | 0%
Cc1c2c(n3c(nc4ccccc43)c1C#N)N(CCN(C)C)CC2 | -23 | 16µM* | -13% | 9.2µM* | u | -17%
Cc1nnc(NC(=O)c2c(-c3ccccc3Cl)noc2C)s1 | 42 | -1% | -1% | -3% | 1% | -29%
O=C(CC1OC(=O)c2ccccc21)Nc1cc(S(=O)(=O)N2CCOCC2)ccc1OCC(F)(F)F (stereo unspecified) | -10 | 11% | u | -28% | 1% | -12%
CCN(C(=O)CN(C)S(=O)(=O)c1ccc2c(c1)c(=O)n(C)c(=O)n2C)c1ccc(OC)cc1 | x | x | -17% | x | x | 23µM*
Cc1nn(-c2ccc(N3CCCCC3)nn2)c(C)c1CCC(=O)Nc1cccc(F)c1 | -25 | 11% | u | u | 5% | 21µM*
O=c1nc2ccccc2c2n1CC(CN1CCN(c3ccccc3)CC1)N2 (stereo unspecified) | x | x | 7% | x | x | -6%
COc1cc(C(=O)N/N=C(\C)c2ccc3c(c2)OCO3)cc(OC)c1OC | 83 | 4.1µM* | 1.6µM* | 2.6µM* | u | 1.6µM*
COc1ccc(Br)cc1CN1CCN(C(=O)c2ccc(F)cc2)CC1 | 0 | -43% | u | -62% | -8% | 21µM*
CCOC(=O)CCCCC(=O)c1[nH]c(=O)[nH]c1CSc1nc(-c2ccccc2)c(C#N)c(=O)[nH]1 | -66* | u | 10% | u | -6% | 3%
Cc1ccc(-n2c(SCC(N)=O)nc3c(oc4ccccc43)c2=O)cc1 | 47 | 2% | u | 4% | -9% | 18µM*
NNC(=O)c1cc(S(=O)(=O)N2CCOCC2)c[nH]1 | 0 | 3% | -13% | -8% | -8% | 11%
Cc1cc(=O)oc2cc(NC(=O)c3cccc(S(=O)(=O)N(C)C)c3)ccc12 | -4 | 1% | 1% | 1% | 4% | -9%
Cc1ccc(S(=O)(=O)N2CCCC2CNC(=O)C(=O)NCCN2CCOCC2)cc1 (stereo unspecified) | 19 | 4% | -12% | -2% | 20% | -3%
CCCOc1ccccc1-n1sc2c(c1=S)-c1cc(OC)cc3c1N(C(=O)C3=O)C2(C)C | -4 | u | 16µM* | u | u | 16µM*
Cc1c(Cl)cccc1-n1c(SCC(=O)NCc2ccccc2Cl)nnc1-c1ccncc1 | -9 | -6% | 14µM* | 3% | u | u
C[C@@](N)(C(=O)O)c1ccc(S(=O)(=O)O)cc1 | x | x | 4% | x | x | 3%
Cc1ccc(NC(=O)CN2CCC(Cc3ccccc3)CC2)cc1S(=O)(=O)N(C)C | -54* | u | u | 12µM* | u | u
CC(NC(=O)Nc1ccc(Cl)c(Cl)c1)C(c1ccccc1)N1CCOCC1 (stereo unspecified) | -11 | u | 26µM* | u | 18% | u
CCCCC1(CO)C(=O)N(c2ccccc2)N(c2ccccc2)C1=O | -18 | -1% | u | -9% | -3% | u
COc1ccc(N2CCN(S(=O)(=O)CCNC(=O)/C=C/c3ccccc3)CC2)cc1 | 8 | 5% | 1% | -2% | 7% | -16%
CN1CCN(CCC(=O)Nc2ccccc2)CC1 | 14 | -8% | 9% | -9%[9.22 µM] | 3% | -5%
O=[N+]([O-])c1ccccc1/C=C/c1ccnc2ccccc12 | x | x | u | x | x | 14µM*
COc1ccc(/C=N/Nc2nccnc2Cl)c(OC)c1 | -14 | 3% | 5% | 5% | u | -14%
COc1ccc2nc(-c3ccco3)c(-c3ccco3)nc2c1 | -24 | u | 18µM* | u | 13% | u
COc1ccc(C(C(=O)NC(C)(C)C)n2c(=O)c(-c3ccccc3)nc3ccccc32)cc1 (stereo unspecified) | -1 | x | u | x | x | u
